# A structure can be active in one record and inactive in another. Active and inactive are the calls of the source. The calls were made as follows: active = hit-call score of the fitted dose curve at least 0.9, where 1 is the maximum; inactive = score below 0.9.
# What was measured:
# [1] = ATG_GLI_CIS: Attagene CIS-FACTORIAL HepG2 Assay for human Zinc Finger Protein GLI1 (AID 2282945); settings: HepG2, Attagene cis-factorial reporter mRNA, GLI element; actives raise or lower the signal
# How it was run: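 HepG2 cells transiently transfected with cis-promoter multiplexed reporter units report endogenous transcription factor activity. After 24 h chemical exposure, reporter mRNA was quantified by RT-PCR, 6-FAM labelling, HpaI digestion and capillary electrophoresis, with bidirectional fitting against DMSO.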
# [2] = target: Bile acid receptor (Homo sapiens) (UniProt Q96RI1); assay: ATG_IR1_CIS: Attagene CIS-FACTORIAL HepG2 Assay for human Nuclear Receptor Subfamily 1 Group H Member 4 (NR1H4), IR1 submotif (AID 2282946); settings: IR1 reporter transcription, actives raise or lower the signal
# How it was run: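 Transient MRTU transfection, HepG2; 24 h dosing; RNA → RT-PCR → 6-FAM primer extension → HpaI digest → capillary electrophoresis fluorescence. Gain/loss of signal fitted relative to DMSO.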
# [3] = ATG_GRE_CIS: Attagene CIS-FACTORIAL HepG2 Assay for human Glucocorticoid Response Elements (GRE) (AID 2282947); settings: HepG2 GRE cis-reporter, Attagene multiplex mRNA; actives raise or lower the signal
# How it was run: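 HepG2 cells transiently transfected with multiple cis-promoter reporter units measure endogenous TF activity; 24 h compound exposure. Reporter mRNA quantified by RT-PCR, FAM labelling, HpaI digestion and capillary electrophoresis; bidirectional fit vs DMSO baseline.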
# [4] = ATG_ISRE_CIS: Attagene CIS-FACTORIAL HepG2 Assay for human Interferon Regulatory Factor 1 (IRF1) binding to an Interferon-Stimulated Response Element (ISRE) (AID 2282948); settings: HepG2 ISRE cis-reporter (Attagene), mRNA transcription readout; actives raise or lower the signal
# How it was run: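 Cell-based cis-reporter assay; HepG2; 24 h exposure; reporter mRNA by RT-PCR plus capillary electrophoresis fluorescence; activity in either direction scored relative to DMSO.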
# [5] = ATG_M_32_CIS: Attagene CIS-FACTORIAL HepG2 Assay for M32 Transcription Factor (Internal Marker) (AID 2282949); settings: HepG2 Attagene cis-factorial M32 reporter, mRNA; actives raise or lower the signal;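 also: background control marker of the multiplexed CIS panel rather than a real target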
# How it was run: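 Following 24 h chemical exposure of HepG2 cells transiently expressing cis-promoter reporter constructs, reporter transcript levels were determined by RT-PCR with fluorescent labelling and capillary electrophoresis, then fitted bidirectionally against DMSO.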
# [6] = ATG_M_06_CIS: Attagene CIS-FACTORIAL HepG2 Assay for M06 Transcription Factor (Internal Marker) (AID 2282950); settings: HepG2 Attagene CIS-FACTORIAL M06 internal marker reporter; actives raise or lower the signal
# How it was run: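 Steps: transfect HepG2 with multiplexed cis-element reporter constructs; dose chemical 24 h; extract RNA with DNase treatment; reverse-transcribe, PCR-amplify, 6-FAM label, HpaI digest; separate fragments by capillary electrophoresis. Activity fitted both directions versus DMSO.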
# [7] = target: Hypoxia-inducible factor 1-alpha (Homo sapiens) (UniProt Q16665); assay: ATG_HIF1a_CIS: Attagene CIS-FACTORIAL HepG2 Assay for human Hypoxia Inducible Factor 1 (HIF1A) (AID 2282951); settings: HepG2 Attagene cis-factorial HIF1a reporter transcription; actives raise or lower the signal
# How it was run: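 Cis-element reporter constructs were transiently transfected into HepG2 cells, which were treated for 24 h; reporter RNA was reverse-transcribed, amplified, labelled and resolved by capillary electrophoresis.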
# [8] = target: Hepatocyte nuclear factor 6 (Homo sapiens) (UniProt Q9UBC0); assay: ATG_HNF6_CIS: Attagene CIS-FACTORIAL HepG2 Assay for human Hepatocyte Nuclear Factor 6 (HNF6) (AID 2282952); settings: HepG2 Attagene cis-factorial HNF6 reporter transcription; actives raise or lower the signal
# How it was run: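 HepG2 cells transiently transfected with cis-element-driven multiple reporter transcription units, dosed 24 h; reporter mRNA quantified by RT-PCR, FAM primer extension, HpaI digestion and capillary electrophoresis; bidirectional fit versus DMSO baseline.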
# [9] = target: Heat shock factor protein 1 (Homo sapiens) (UniProt Q00613); assay: ATG_HSE_CIS: Attagene CIS-FACTORIAL HepG2 Assay for human Heat Shock Transcription Factor 1 (HSE) (AID 2282953); settings: HepG2 HSE cis-reporter, Attagene RNA transcription; actives raise or lower the signal
# How it was run: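 Cells were transfected with cis-element-driven reporter constructs, dosed for 24 h, then total RNA was reverse-transcribed and reporter cDNA amplified, FAM-labelled and digested with HpaI. Fragments were resolved by capillary electrophoresis; gain or loss was fitted against DMSO.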
# [10] = ATG_MRE_CIS: Attagene CIS-FACTORIAL HepG2 Assay for human Metal Responsive Element (MRE) (AID 2282954); settings: HepG2 MRE cis-reporter transcription, Attagene multiplex; actives raise or lower the signal
# How it was run: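 HepG2 cells transiently transfected with multiple cis-element reporter units measure endogenous MTF1-driven transcription. After 24 h compound exposure, reporter mRNA is quantified by RT-PCR with 6-FAM labelling, HpaI digestion and capillary electrophoresis; bidirectional fits versus DMSO.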
# [11] = ATG_PBREM_CIS: Attagene CIS-FACTORIAL HepG2 Assay for human Phenobarbital-responsive Enhancer Module (PBREM) (AID 2282955); settings: HepG2 PBREM cis-reporter, Attagene multiplexed transcription; actives raise or lower the signal
# How it was run: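 Multiplexed cis-reporter readout in human hepatoma HepG2 cells; PBREM-regulated transcript quantified after 24 h exposure by fluorescent RT-PCR fragment analysis. Signal changes up or down fitted relative to DMSO.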
# [12] = target: Paired box protein Pax-6 (Homo sapiens) (UniProt P26367); assay: ATG_Pax6_CIS: Attagene CIS-FACTORIAL HepG2 Assay for human Paired Box 6 (PAX6) (AID 2282956); settings: HepG2 CIS-FACTORIAL PAX6 reporter transcription, RNA readout; actives raise or lower the signal
# How it was run: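 Multiplexed cis-reporter HepG2 system; 24 h treatment; reporter mRNA read by RT-PCR/CE fluorescence; bidirectional fit vs DMSO.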
# [13] = ATG_PXRE_CIS: Attagene CIS-FACTORIAL HepG2 Assay for human Pregnane X Receptor Element (PXRE) (AID 2282957); settings: HepG2 Attagene CIS-FACTORIAL PXRE reporter, mRNA; actives raise or lower the signal
# How it was run: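 HepG2 cells transiently transfected with cis-regulated multiple reporter transcription units; endogenous factor activity measured as reporter mRNA 24 h after dosing. RT-PCR, fluorescent primer extension, HpaI digestion, capillary electrophoresis; bidirectional fit versus DMSO baseline.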
# [14] = ATG_PPRE_CIS: Attagene CIS-FACTORIAL HepG2 Assay for human Peroxisome Proliferator-activated Response Element (PPRE) (AID 2282958); settings: HepG2 PPRE cis-element reporter, Attagene transcription factor profiling; actives raise or lower the signal
# How it was run: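 DMSO served as negative control and baseline for bidirectional curve fitting. Signal came from PPRE-regulated reporter mRNA in HepG2 cells, measured 24 h post-dosing by RT-PCR, 6-FAM primer extension and capillary electrophoresis.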
# [15] = ATG_RORE_CIS: Attagene CIS-FACTORIAL HepG2 Assay for human RAR-related Orphan Receptor Element (RORE) (AID 2282959); settings: HepG2 Attagene cis-factorial RORE reporter, mRNA; actives raise or lower the signal
# How it was run: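 Transfect HepG2 with MRTUs; treat 24 h; extract RNA; RT with oligo(dT); PCR with reporter-specific primers; 6-FAM primer extension; HpaI digest 2 h at 37 C; capillary electrophoresis. Fit vs DMSO, bidirectional.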
# [16] = ATG_Sox_CIS: Attagene CIS-FACTORIAL HepG2 Assay for human SRY-box transcription factor (SOX) (AID 2282960); settings: HepG2 Attagene cis-factorial SOX reporter, mRNA; actives raise or lower the signal
# How it was run: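 Fluorescence-labelled cDNA fragments from reporter transcripts, sized by CE, give the signal. Cells: HepG2, transiently transfected with cis-regulated reporter units. Exposure 24 h; DMSO negative control; bidirectional curve fitting.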
# [17] = target: Transcription factor Sp1 (Homo sapiens) (UniProt P08047); assay: ATG_Sp1_CIS: Attagene CIS-FACTORIAL HepG2 Assay for human Specificity Protein 1 (Sp1) (AID 2282961); settings: HepG2 Sp1 cis-reporter transcription, actives raise or lower the signal
# How it was run: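 Chemicals are dosed onto HepG2 cells transfected with multiple cis-promoter reporter constructs, and after 24 h reporter RNA is reverse-transcribed, PCR-amplified and resolved by capillary electrophoresis for fluorescence quantitation; activity is scored up or down against DMSO.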
# [18] = ATG_SREBP_CIS: Attagene CIS-FACTORIAL HepG2 Assay for human Sterol Regulatory Element Binding (SREBP) (AID 2282962); settings: HepG2 Attagene cis-factorial SREBP reporter, mRNA; actives raise or lower the signal
# How it was run: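 mRNA induction of transfected cis-promoter reporters in HepG2 cells, 24 h post-dose. Detection: RT-PCR with 6-FAM-labelled products, HpaI digest, capillary electrophoresis. DMSO served as negative control and baseline.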
# [19] = target: Signal transducer and activator of transcription 3 (Homo sapiens) (UniProt P40763); assay: ATG_STAT3_CIS: Attagene CIS-FACTORIAL HepG2 Assay for human Signal Transducer and Activator of Transcription 3 (STAT3) (AID 2282963); settings: HepG2, Attagene cis-factorial STAT3 reporter transcription; actives raise or lower the signal
# How it was run: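 HepG2 cells transiently transfected with cis-element-driven multiple reporter transcription units; after 24 h chemical exposure, reporter mRNA measured by RT-PCR, 6-FAM primer-extension labelling, HpaI digestion and capillary electrophoresis. Bidirectional fitting versus DMSO baseline.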
# [20] = ATG_TA_CIS: Attagene CIS-FACTORIAL HepG2 Assay for human TA Basal Promoter (AID 2282964); settings: HepG2 Attagene CIS-factorial TA basal promoter reporter; actives raise or lower the signal
# How it was run: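 Steps: transfect HepG2 with MRTUs; dose 24 h; isolate RNA, DNase-treat, reverse-transcribe; PCR and FAM-label reporter cDNA; digest with HpaI 2h at 37 C; run capillary electrophoresis. Activity fitted both directions against DMSO.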
# Chain of Bile acid receptor (Homo sapiens) (Q96RI1 whole entry, looked up): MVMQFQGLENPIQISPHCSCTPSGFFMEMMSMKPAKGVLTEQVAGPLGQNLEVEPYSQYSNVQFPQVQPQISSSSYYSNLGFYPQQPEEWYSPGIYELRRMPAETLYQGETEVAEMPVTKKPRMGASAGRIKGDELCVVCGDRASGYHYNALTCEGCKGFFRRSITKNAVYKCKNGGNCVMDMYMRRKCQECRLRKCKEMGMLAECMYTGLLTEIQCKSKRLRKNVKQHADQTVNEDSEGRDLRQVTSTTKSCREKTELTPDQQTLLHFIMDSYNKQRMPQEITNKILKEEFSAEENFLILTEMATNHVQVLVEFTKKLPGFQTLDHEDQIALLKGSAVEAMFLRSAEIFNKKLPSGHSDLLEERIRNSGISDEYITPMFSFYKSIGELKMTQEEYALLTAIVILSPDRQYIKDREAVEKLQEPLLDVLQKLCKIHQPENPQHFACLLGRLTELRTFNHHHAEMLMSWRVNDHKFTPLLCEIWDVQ
# Chain of Paired box protein Pax-6 (Homo sapiens) (P26367 whole entry, looked up): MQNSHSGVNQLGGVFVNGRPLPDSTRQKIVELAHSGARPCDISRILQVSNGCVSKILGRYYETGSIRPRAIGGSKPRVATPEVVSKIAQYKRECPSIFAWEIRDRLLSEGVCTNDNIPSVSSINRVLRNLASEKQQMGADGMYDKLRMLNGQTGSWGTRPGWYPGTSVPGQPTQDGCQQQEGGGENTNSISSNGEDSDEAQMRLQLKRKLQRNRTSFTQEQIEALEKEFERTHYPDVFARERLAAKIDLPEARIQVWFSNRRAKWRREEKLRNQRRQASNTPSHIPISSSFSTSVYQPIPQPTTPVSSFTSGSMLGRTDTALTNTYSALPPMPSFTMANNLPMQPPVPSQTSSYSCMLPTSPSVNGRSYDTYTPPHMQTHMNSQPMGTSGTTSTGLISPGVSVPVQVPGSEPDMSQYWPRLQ
# Chain of Transcription factor Sp1 (Homo sapiens) (P08047 whole entry, looked up): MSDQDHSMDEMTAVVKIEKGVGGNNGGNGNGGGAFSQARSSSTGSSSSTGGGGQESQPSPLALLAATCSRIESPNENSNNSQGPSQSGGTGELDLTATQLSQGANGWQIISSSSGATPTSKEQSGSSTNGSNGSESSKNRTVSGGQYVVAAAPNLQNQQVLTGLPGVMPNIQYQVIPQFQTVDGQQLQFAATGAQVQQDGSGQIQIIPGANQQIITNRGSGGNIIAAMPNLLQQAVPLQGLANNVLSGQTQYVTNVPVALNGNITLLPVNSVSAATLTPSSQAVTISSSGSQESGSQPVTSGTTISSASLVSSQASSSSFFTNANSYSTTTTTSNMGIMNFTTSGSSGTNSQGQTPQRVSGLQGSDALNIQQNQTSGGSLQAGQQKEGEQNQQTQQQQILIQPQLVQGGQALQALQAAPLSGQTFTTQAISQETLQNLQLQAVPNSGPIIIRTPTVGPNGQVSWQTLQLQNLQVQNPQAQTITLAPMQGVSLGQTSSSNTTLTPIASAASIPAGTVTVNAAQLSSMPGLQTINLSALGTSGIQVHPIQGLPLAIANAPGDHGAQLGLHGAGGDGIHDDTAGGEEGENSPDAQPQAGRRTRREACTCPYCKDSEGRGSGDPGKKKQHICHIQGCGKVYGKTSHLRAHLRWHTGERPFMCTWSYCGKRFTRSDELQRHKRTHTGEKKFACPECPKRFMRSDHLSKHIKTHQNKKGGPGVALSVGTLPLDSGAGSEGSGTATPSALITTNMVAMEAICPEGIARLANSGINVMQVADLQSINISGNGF
# Chain of Heat shock factor protein 1 (Homo sapiens) (Q00613 whole entry, looked up, the tested form may be a part): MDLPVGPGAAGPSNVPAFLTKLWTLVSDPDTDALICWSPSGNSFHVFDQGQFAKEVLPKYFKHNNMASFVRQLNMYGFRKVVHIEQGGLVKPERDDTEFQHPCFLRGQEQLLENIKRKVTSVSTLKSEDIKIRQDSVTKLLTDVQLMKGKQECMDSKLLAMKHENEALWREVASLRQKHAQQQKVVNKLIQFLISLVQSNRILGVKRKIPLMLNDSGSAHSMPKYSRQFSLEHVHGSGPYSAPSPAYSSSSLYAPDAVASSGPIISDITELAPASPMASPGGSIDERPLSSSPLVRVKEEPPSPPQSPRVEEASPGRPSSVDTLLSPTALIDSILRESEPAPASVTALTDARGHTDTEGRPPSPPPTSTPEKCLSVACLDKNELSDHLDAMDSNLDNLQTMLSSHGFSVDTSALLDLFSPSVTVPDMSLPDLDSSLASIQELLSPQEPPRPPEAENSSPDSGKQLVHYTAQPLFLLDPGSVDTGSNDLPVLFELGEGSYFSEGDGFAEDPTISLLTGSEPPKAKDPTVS
# Chain of Signal transducer and activator of transcription 3 (Homo sapiens) (P40763 whole entry, looked up): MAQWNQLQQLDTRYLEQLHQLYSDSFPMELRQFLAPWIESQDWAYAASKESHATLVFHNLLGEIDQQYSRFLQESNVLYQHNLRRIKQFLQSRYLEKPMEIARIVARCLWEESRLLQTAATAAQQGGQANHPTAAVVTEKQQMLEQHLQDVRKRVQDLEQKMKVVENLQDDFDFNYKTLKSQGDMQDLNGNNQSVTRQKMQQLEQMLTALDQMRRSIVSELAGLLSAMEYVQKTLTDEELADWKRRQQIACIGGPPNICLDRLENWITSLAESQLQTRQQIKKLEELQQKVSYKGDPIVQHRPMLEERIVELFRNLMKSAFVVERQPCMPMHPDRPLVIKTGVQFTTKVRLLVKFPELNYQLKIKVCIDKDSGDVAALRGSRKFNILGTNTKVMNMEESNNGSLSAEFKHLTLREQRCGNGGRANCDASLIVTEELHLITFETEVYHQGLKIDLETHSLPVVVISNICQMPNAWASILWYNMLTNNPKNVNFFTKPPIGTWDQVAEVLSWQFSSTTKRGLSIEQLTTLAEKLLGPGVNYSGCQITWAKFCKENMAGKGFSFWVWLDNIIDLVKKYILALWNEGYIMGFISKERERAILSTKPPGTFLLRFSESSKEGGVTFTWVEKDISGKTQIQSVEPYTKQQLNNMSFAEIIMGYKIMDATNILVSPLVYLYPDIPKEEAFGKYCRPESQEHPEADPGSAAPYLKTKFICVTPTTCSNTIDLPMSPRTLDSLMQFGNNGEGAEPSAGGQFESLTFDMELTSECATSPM
# Chain of Hepatocyte nuclear factor 6 (Homo sapiens) (Q9UBC0 whole entry, looked up): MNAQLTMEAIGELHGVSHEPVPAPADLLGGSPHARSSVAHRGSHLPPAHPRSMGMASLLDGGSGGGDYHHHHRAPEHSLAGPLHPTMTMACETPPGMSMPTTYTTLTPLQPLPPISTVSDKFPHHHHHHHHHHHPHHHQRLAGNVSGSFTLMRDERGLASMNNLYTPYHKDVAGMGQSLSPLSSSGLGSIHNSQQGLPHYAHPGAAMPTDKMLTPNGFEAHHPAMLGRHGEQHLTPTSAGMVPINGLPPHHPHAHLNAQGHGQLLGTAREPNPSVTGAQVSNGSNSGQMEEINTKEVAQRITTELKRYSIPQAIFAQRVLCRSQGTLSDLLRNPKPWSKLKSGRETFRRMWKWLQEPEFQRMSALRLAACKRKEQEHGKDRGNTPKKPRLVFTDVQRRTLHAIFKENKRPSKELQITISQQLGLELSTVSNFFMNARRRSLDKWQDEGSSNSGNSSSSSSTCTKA
# Chain of Hypoxia-inducible factor 1-alpha (Homo sapiens) (Q16665 whole entry, looked up): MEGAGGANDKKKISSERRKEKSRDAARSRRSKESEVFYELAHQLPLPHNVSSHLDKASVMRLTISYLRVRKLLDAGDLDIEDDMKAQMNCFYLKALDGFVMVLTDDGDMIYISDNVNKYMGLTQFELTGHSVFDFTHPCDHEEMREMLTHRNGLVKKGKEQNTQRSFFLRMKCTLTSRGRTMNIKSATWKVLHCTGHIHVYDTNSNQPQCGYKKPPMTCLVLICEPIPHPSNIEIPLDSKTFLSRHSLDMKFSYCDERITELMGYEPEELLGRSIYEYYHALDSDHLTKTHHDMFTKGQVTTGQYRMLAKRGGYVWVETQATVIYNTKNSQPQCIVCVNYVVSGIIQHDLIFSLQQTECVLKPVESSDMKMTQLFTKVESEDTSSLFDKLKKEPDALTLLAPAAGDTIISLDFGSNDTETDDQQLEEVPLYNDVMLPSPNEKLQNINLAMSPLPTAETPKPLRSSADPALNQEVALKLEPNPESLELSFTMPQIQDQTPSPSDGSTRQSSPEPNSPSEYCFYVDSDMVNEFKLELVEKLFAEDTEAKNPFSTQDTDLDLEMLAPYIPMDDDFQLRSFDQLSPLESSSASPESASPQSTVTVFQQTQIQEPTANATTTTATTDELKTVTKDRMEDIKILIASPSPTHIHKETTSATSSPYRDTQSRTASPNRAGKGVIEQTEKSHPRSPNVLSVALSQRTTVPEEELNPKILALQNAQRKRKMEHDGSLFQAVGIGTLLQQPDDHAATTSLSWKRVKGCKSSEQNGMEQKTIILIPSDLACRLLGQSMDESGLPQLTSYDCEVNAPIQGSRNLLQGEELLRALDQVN
structure (smiles),measurement,setting,value
FC(F)(I)C(F)(F)C(F)(F)C(F)(F)I,outcome,[1],inactive
same,outcome,[2],inactive
same,outcome,[3],inactive
same,outcome,[4],inactive
same,outcome,[5],inactive
same,outcome,[6],inactive
same,outcome,[7],inactive
same,outcome,[8],inactive
same,outcome,[9],inactive
same,outcome,[10],inactive
same,outcome,[11],inactive
same,outcome,[12],inactive
same,outcome,[13],inactive
same,outcome,[14],inactive
same,outcome,[15],inactive
same,outcome,[16],inactive
same,outcome,[17],inactive
same,outcome,[18],inactive
same,outcome,[19],inactive
same,outcome,[20],inactive
CC/C=C\CCOC(C)=O,outcome,[1],inactive
same,outcome,[2],inactive
same,outcome,[3],inactive
same,outcome,[4],inactive
same,outcome,[5],inactive
same,outcome,[6],inactive
same,outcome,[7],inactive
same,outcome,[8],inactive
same,outcome,[9],inactive
same,outcome,[10],inactive
same,outcome,[11],inactive
same,outcome,[12],inactive
same,AC50,[13],70 µM (active)
same,outcome,[14],inactive
same,outcome,[15],inactive
same,outcome,[16],inactive
same,outcome,[17],inactive
same,outcome,[18],inactive
same,outcome,[19],inactive
same,outcome,[20],inactive
Nc1cc(Cl)c(N)c(Cl)c1,outcome,[1],inactive
same,outcome,[2],inactive
same,outcome,[3],inactive
same,outcome,[4],inactive
same,outcome,[5],inactive
same,outcome,[6],inactive
same,outcome,[7],inactive
same,outcome,[8],inactive
same,outcome,[9],inactive
same,outcome,[10],inactive
same,outcome,[11],inactive
same,outcome,[12],inactive
same,AC50,[13],37 µM (active)
same,outcome,[14],inactive
same,outcome,[15],inactive
same,outcome,[16],inactive
same,outcome,[17],inactive
same,outcome,[18],inactive
same,outcome,[19],inactive
same,outcome,[20],inactive
FC(F)(F)C(F)(F)C(F)(F)C(F)(F)C(F)(F)C(F)(F)C(F)(F)C(F)(F)CCS,outcome,[1],inactive
same,outcome,[2],inactive
same,outcome,[3],inactive
same,outcome,[4],inactive
same,outcome,[5],inactive
same,outcome,[6],inactive
same,outcome,[7],inactive
same,outcome,[8],inactive
same,outcome,[9],inactive
same,outcome,[10],inactive
same,outcome,[11],inactive
same,outcome,[12],inactive
same,outcome,[13],inactive
same,outcome,[14],inactive
same,outcome,[15],inactive
same,outcome,[16],inactive
same,outcome,[17],inactive
same,outcome,[18],inactive
same,outcome,[19],inactive
FC(F)(F)C(F)(F)C(F)(F)C(F)(F)C(F)(F)C(F)(F)CC1CO1 (stereo not given),outcome,[1],inactive
same,outcome,[2],inactive
same,outcome,[3],inactive
same,outcome,[4],inactive
same,outcome,[5],inactive
same,outcome,[6],inactive
same,outcome,[7],inactive
same,outcome,[8],inactive
same,outcome,[9],inactive
same,outcome,[10],inactive
same,outcome,[12],inactive
same,outcome,[13],inactive
same,outcome,[14],inactive
same,outcome,[15],inactive
same,outcome,[16],inactive
same,outcome,[17],inactive
same,outcome,[18],inactive
same,outcome,[19],inactive
CCCCCCC(C)OC(=O)CCCCC(=O)OC(C)CCCCCC (stereo not given),outcome,[1],inactive
same,outcome,[2],inactive
same,outcome,[3],inactive
same,outcome,[4],inactive
same,outcome,[5],inactive
same,outcome,[6],inactive
same,outcome,[7],inactive
same,outcome,[8],inactive
same,outcome,[9],inactive
same,outcome,[10],inactive
same,outcome,[12],inactive
same,AC50,[13],12.8 µM (active)
same,outcome,[14],inactive
same,outcome,[15],inactive
same,outcome,[16],inactive
same,outcome,[17],inactive
same,outcome,[18],inactive
same,outcome,[19],inactive
Cc1cc(C)cc(O)c1,outcome,[1],inactive
same,outcome,[3],inactive
same,outcome,[4],inactive
same,outcome,[5],inactive
same,outcome,[6],inactive
same,outcome,[7],inactive
same,outcome,[8],inactive
same,outcome,[9],inactive
same,outcome,[10],inactive
same,outcome,[11],inactive
same,outcome,[12],inactive
same,AC50,[13],64.5 µM (active)
same,outcome,[13],inactive
same,outcome,[14],inactive
same,outcome,[15],inactive
same,outcome,[16],inactive
same,outcome,[17],inactive
same,outcome,[18],inactive
same,outcome,[19],inactive
same,outcome,[20],inactive

# From PubChem BioAssay (EPA / NIEHS)
